# Laboratory results: the supplement of paper PMC7411054
# Experiments:
# Conditions in all cases: treatment time: 24 h
# A549-ACTB-RAB5A [1] = assay: phenotypically active (imaging signature differs from DMSO and reproducible) at any of 0.3-9 uM (binary (1 = active, 0 = inactive)); higher = active
# Procedure, shortened: (§1)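 After 24 h at 0.3, 1, 3 or 9 µM, with four wells per treatment, fifteen gene-edited A549, HepG2 and WPMY1 reporter lines carrying BFP, GFP and RFP/FusionRed were imaged live. Each well's live-cell features were expressed relative to solvent control wells. Deviation required ≥3 of 4 wells past the 95th percentile of control Euclidean distances, and reproducibility a median replicate Pearson correlation over the 95th percentile of non-replicates. Phenotypic activity rested on both.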
# A549-CANX-COX4 [2] = assay: as above
# Procedure, shortened: as §1
# A549-GM130-SQSTM1 [3] = assay: as above
# Procedure, shortened: as §1
# A549-TP53BP1-CLTA [4] = assay: as above
# Procedure, shortened: as §1
# A549-TUBA1B-RELA [5] = assay: as above
# Procedure, shortened: as §1
# HepG2-ACTB-RAB5A = assay: as above
# Procedure, shortened: as §1
# HepG2-CANX-COX4 = assay: as above
# Procedure, shortened: as §1
# HepG2-GM130-SQSTM1 = assay: as above
# Procedure, shortened: as §1
# HepG2-TP53BP1-CLTA = assay: as above
# Procedure, shortened: as §1
# HepG2-TUBA1B-RELA = assay: as above
# Procedure, shortened: as §1
# WPMY1-ACTB-RAB5A = assay: as above
# Procedure, shortened: as §1
# WPMY1-CANX-COX4 = assay: as above
# Procedure, shortened: as §1
# WPMY1-GM130-SQSTM1 = assay: as above
# Procedure, shortened: as §1
# WPMY1-TP53BP1-CLTA = assay: as above
# Procedure, shortened: as §1
# WPMY1-TUBA1B-RELA = assay: as above
# Procedure, shortened: as §1
# A549-ACTB-RAB5A [6] = assay: lowest phenotypically active concentration; higher = less potent
# Procedure, shortened: as §1
# A549-CANX-COX4 [7] = assay: as above
# Procedure, shortened: as §1
# A549-GM130-SQSTM1 [8] = assay: as above
# Procedure, shortened: as §1
# A549-TP53BP1-CLTA [9] = assay: as above
# Procedure, shortened: as §1
# A549-TUBA1B-RELA [10] = assay: as above
# Procedure, shortened: as §1
Structure (SMILES),phenotypically active (A549-ACTB-RAB5A [1]),phenotypically active (A549-CANX-COX4 [2]),phenotypically active (A549-GM130-SQSTM1 [3]),phenotypically active (A549-TP53BP1-CLTA [4]),phenotypically active (A549-TUBA1B-RELA [5]),phenotypically active (HepG2-ACTB-RAB5A),phenotypically active (HepG2-CANX-COX4),phenotypically active (HepG2-GM130-SQSTM1),phenotypically active (HepG2-TP53BP1-CLTA),phenotypically active (HepG2-TUBA1B-RELA),phenotypically active (WPMY1-ACTB-RAB5A),phenotypically active (WPMY1-CANX-COX4),phenotypically active (WPMY1-GM130-SQSTM1),phenotypically active (WPMY1-TP53BP1-CLTA),phenotypically active (WPMY1-TUBA1B-RELA),lowest phenotypically active concentration (A549-ACTB-RAB5A [6]),lowest phenotypically active concentration (A549-CANX-COX4 [7]),lowest phenotypically active concentration (A549-GM130-SQSTM1 [8]),lowest phenotypically active concentration (A549-TP53BP1-CLTA [9]),lowest phenotypically active concentration (A549-TUBA1B-RELA [10])
C[C@]12CC[C@@H]3c4ccc(O)cc4CC[C@H]3[C@@H]1CC[C@@H]2O [estradiol],0 (inactive),0 (inactive),0 (inactive),0 (inactive),0 (inactive),0 (inactive),0 (inactive),0 (inactive),0 (inactive),0 (inactive),0 (inactive),0 (inactive),0 (inactive),0 (inactive),0 (inactive),–,–,–,–,–
CCCC(=O)O[C@]1(C(=O)COC(C)=O)CC[C@H]2[C@@H]3C[C@H](F)C4=CC(=O)C=C[C@]4(C)[C@@]3(F)[C@@H](O)C[C@@]21C [difluprednate],1 (active),1 (active),1 (active),1 (active),1 (active),0 (inactive),0 (inactive),0 (inactive),0 (inactive),0 (inactive),0 (inactive),0 (inactive),0 (inactive),0 (inactive),0 (inactive),≤ 0.3 µM,≤ 0.3 µM,≤ 0.3 µM,≤ 0.3 µM,≤ 0.3 µM
CCCNC(C)C(=O)Nc1c(C)csc1C(=O)OC (stereo not drawn) [articaine],0 (inactive),0 (inactive),0 (inactive),0 (inactive),0 (inactive),0 (inactive),0 (inactive),0 (inactive),0 (inactive),0 (inactive),0 (inactive),0 (inactive),0 (inactive),0 (inactive),0 (inactive),–,–,–,–,–
CN([C@H]1c2cc(OCCCC(F)(F)F)ccc2OC(C)(C)[C@@H]1O)S(C)(=O)=O,0 (inactive),0 (inactive),0 (inactive),0 (inactive),0 (inactive),0 (inactive),0 (inactive),0 (inactive),0 (inactive),0 (inactive),0 (inactive),0 (inactive),0 (inactive),0 (inactive),0 (inactive),–,–,–,–,–
NC(=O)c1ccc(N(C(N)=O)c2c(F)cccc2F)nc1-c1ccc(F)cc1F,1 (active),0 (inactive),0 (inactive),0 (inactive),0 (inactive),0 (inactive),0 (inactive),0 (inactive),0 (inactive),0 (inactive),0 (inactive),0 (inactive),0 (inactive),0 (inactive),0 (inactive),9 µM,–,–,–,–
O=c1ncn2nc(Sc3ccc(F)cc3F)ccc2c1-c1c(Cl)cccc1Cl,1 (active),0 (inactive),0 (inactive),0 (inactive),0 (inactive),0 (inactive),0 (inactive),0 (inactive),0 (inactive),0 (inactive),0 (inactive),0 (inactive),0 (inactive),0 (inactive),0 (inactive),9 µM,–,–,–,–
OCCN1C[C@H](O)[C@@H](O)[C@H](O)[C@H]1CO [Miglitol],0 (inactive),0 (inactive),0 (inactive),0 (inactive),0 (inactive),0 (inactive),0 (inactive),0 (inactive),0 (inactive),0 (inactive),0 (inactive),0 (inactive),0 (inactive),0 (inactive),0 (inactive),–,–,–,–,–
O=C(O)c1c(Sc2ccccc2)c2cc(Cl)ccc2n1Cc1ccc(Cl)cc1,0 (inactive),0 (inactive),0 (inactive),0 (inactive),0 (inactive),0 (inactive),0 (inactive),0 (inactive),0 (inactive),0 (inactive),0 (inactive),0 (inactive),0 (inactive),0 (inactive),0 (inactive),–,–,–,–,–
C#Cc1cccc(Nc2ncnc3cc(OCCOC)c(OCCOC)cc23)c1 [erlotinib],1 (active),1 (active),1 (active),1 (active),1 (active),1 (active),1 (active),1 (active),1 (active),1 (active),0 (inactive),0 (inactive),0 (inactive),0 (inactive),0 (inactive),≤ 0.3 µM,3 µM,3 µM,1 µM,1 µM
Cc1cc(O)cc2c1C(=O)Oc1cc3c(c(O)c1O2)C(=O)OC3 [Variolaric acid],0 (inactive),0 (inactive),0 (inactive),0 (inactive),0 (inactive),0 (inactive),0 (inactive),0 (inactive),0 (inactive),0 (inactive),0 (inactive),0 (inactive),0 (inactive),0 (inactive),0 (inactive),–,–,–,–,–
COc1nc(N)nc2c1ncn2[C@@H]1O[C@H](CO)[C@@H](O)[C@@H]1O [Nelarabine],1 (active),0 (inactive),0 (inactive),0 (inactive),0 (inactive),0 (inactive),0 (inactive),0 (inactive),0 (inactive),0 (inactive),0 (inactive),0 (inactive),0 (inactive),0 (inactive),0 (inactive),9 µM,–,–,–,–
